# PubChem BioAssay (NCI)
# “And” between values parts separate entries of the source, which are not always exact repeats. Equal entries are not always repeated. This is part of a sample that, as a whole, favours compounds with a hit. Of some 83,000 tested, about 20% had one in any assay.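 Interpretation: 100, growth as untreated; towards 0, rising growth inhibition; 0, no net growth; 0 to -100, cell death. Compounds scoring below 10 were considered active.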 The source made the active and inactive calls.
# Key:
# Assay in all cases: NCI-60 one-dose screen, 48 h (100 = growth as untreated, 0 = no growth, -100 = all killed)
# HCT-15 colon = settings: 10 µM
# HT29 colon = test system: HT29 colon
# SNB-75 CNS = settings: 10 µM
# SNB-19 CNS = test system: SNB-19 CNS
# U251 CNS = test system: U251 CNS
# PC-3 prostate = settings: 10 µM
# LOX IMVI melanoma = test system: LOX IMVI melanoma
# SK-MEL-28 melanoma = test system: SK-MEL-28 melanoma
# UACC-62 melanoma = test system: UACC-62 melanoma
# SK-MEL-5 melanoma = settings: 10 µM unless noted
compound,measurement,setting,value
CN1CCN(CCCN2c3ccccc3Sc3ccc(C(F)(F)F)cc32)CC1,growth,HCT-15 colon,29.3% (inactive)
same,growth,HT29 colon; 10 µM,5.41% (active)
same,growth,SNB-75 CNS,52.5% (inactive)
same,growth,SNB-19 CNS; 10 µM,73.8% (inactive)
same,growth,U251 CNS; 10 µM unless noted,27.9% (inactive)
same,growth,PC-3 prostate,39.8% (inactive)
same,growth,LOX IMVI melanoma; 10 µM unless noted,15.3% (inactive)
same,growth,SK-MEL-28 melanoma; 10 µM,-45.4% (active)
COC(=O)C1C(O)C(C)C(O)C(C)C=C(C)C2=C3C(=C(C)C(=O)c4c(O)c(c(C)c(OC(C)=O)c43)NC(=O)C(C)=C/C=C\C(C)C(O)C(C)C1O)OCO2 (configuration not stated),growth,HCT-15 colon,115% (inactive)
same,growth,HT29 colon; 10 µM,114% (inactive)
same,growth,SNB-19 CNS; 10 µM,109% (inactive)
same,growth,U251 CNS; 10 µM unless noted,110% (inactive)
same,growth,UACC-62 melanoma; 10 µM,103% (inactive)
same,growth,LOX IMVI melanoma; 10 µM unless noted,102% (inactive)
same,growth,SK-MEL-28 melanoma; 10 µM,118% (inactive)
Clc1ccc(/C=C/c2ccccn2)c(Cl)c1,growth,HCT-15 colon,68.2% (inactive)
same,growth,HT29 colon; 10 µM,83.3% (inactive)
same,growth,SNB-19 CNS; 10 µM,92.7% (inactive)
same,growth,U251 CNS; 10 µM unless noted,79.1% (inactive)
same,growth,SK-MEL-5 melanoma,81.6% (inactive)
same,growth,UACC-62 melanoma; 10 µM,80.6% (inactive)
same,growth,LOX IMVI melanoma; 10 µM unless noted,91.3% (inactive)
same,growth,SK-MEL-28 melanoma; 10 µM,120% (inactive)
Cc1nc(N=C(N)N)nc2ccc3ccccc3c12,growth,HT29 colon; 10 µM,1.55% (active)
same,growth,SNB-75 CNS,-10.3% (active)
same,growth,SNB-19 CNS; 10 µM,-11.5% (active)
same,growth,U251 CNS; 10 µM unless noted,-17% (active)
same,growth,PC-3 prostate,-19.2% (active)
same,growth,UACC-62 melanoma; 10 µM,-20.9% (active)
same,growth,LOX IMVI melanoma; 10 µM unless noted,2.45% (active)
same,growth,SK-MEL-28 melanoma; 10 µM,-0.847% (active)
OCC(O)C(O)C(O)C(/C=N/Nc1ccccc1)=N/Nc1ccccc1 (configuration not stated),growth,HCT-15 colon,75% (inactive)
same,growth,HT29 colon; 10 µM,93.2% (inactive)
same,growth,SNB-19 CNS; 10 µM,97.4% (inactive)
same,growth,U251 CNS; 10 µM unless noted,90.9% (inactive)
same,growth,UACC-62 melanoma; 10 µM,43.6% (inactive)
same,growth,LOX IMVI melanoma; 10 µM unless noted,51.8% (inactive)
same,growth,SK-MEL-28 melanoma; 10 µM,103% (inactive)
NNc1c2ccccc2nc2ccccc12,growth,HCT-15 colon,35.1% (inactive)
same,growth,HT29 colon; 10 µM,34.5% (inactive)
same,growth,SNB-19 CNS; 10 µM,56.9% (inactive)
same,growth,U251 CNS; 10 µM unless noted,48% (inactive)
same,growth,SK-MEL-5 melanoma,22% (inactive)
same,growth,UACC-62 melanoma; 10 µM,45.2% (inactive)
same,growth,LOX IMVI melanoma; 10 µM unless noted,58.7% (inactive)
same,growth,SK-MEL-28 melanoma; 10 µM,76.7% (inactive)
Nc1nc(=S)c2ncn(C3OC(CO)C(O)C3O)c2[nH]1 (configuration not stated),growth,HCT-15 colon,107% (inactive) and 9.43% (active)
same,growth,HT29 colon; 10 µM,100% (inactive) and 14.3% (inactive)
same,growth,SNB-19 CNS; 10 µM,107% (inactive) and 78.6% (inactive)
same,growth,U251 CNS; 10 µM unless noted,105% (inactive) and 54.1% (inactive)
same,growth,UACC-62 melanoma; 10 µM,102% (inactive) and 0.101% (active)
same,growth,LOX IMVI melanoma; 10 µM unless noted,104% (inactive) and 7.31% (active)
same,growth,SK-MEL-28 melanoma; 10 µM,115% (inactive) and 50.8% (inactive)
COc1cccc2c1C(=O)c1c(O)c3c(c(O)c1C2=O)C[C@@](O)(C(=O)CO)C[C@@H]3OC1CC(N)C(O)C(C)O1 (some centres not stated),growth,HT29 colon; 0.0025 µM,93.2% (inactive)
same,growth,HT29 colon; 1 µM,40.7% (inactive)
same,growth,HT29 colon; 2.5 µM,55% (inactive)
same,growth,HT29 colon; 10 µM,4.69% (active)
same,growth,SNB-19 CNS; 0.0025 µM,92.5% (inactive)
same,growth,SNB-19 CNS; 1 µM,21.1% (inactive)
same,growth,SNB-19 CNS; 2.5 µM,35.6% (inactive)
same,growth,SNB-19 CNS; 10 µM,-0.904% (active)
same,growth,U251 CNS; 0.0025 µM,83.6% (inactive)
same,growth,U251 CNS; 2.5 µM,16.4% (inactive)
same,growth,U251 CNS; 10 µM,9.22% (active)
same,growth,UACC-62 melanoma; 0.0025 µM,97.5% (inactive)
same,growth,UACC-62 melanoma; 1 µM,14.8% (inactive)
same,growth,UACC-62 melanoma; 10 µM,-60% (active)
same,growth,LOX IMVI melanoma; 0.0025 µM,81.7% (inactive)
same,growth,LOX IMVI melanoma; 1 µM,8.33% (active)
same,growth,LOX IMVI melanoma; 10 µM,5.68% (active)
same,growth,SK-MEL-28 melanoma; 0.0025 µM,93.7% (inactive)
same,growth,SK-MEL-28 melanoma; 1 µM,65.7% (inactive)
same,growth,SK-MEL-28 melanoma; 2.5 µM,70.7% (inactive)
same,growth,SK-MEL-28 melanoma; 10 µM,-17% (active)
NC1=C(Cl)C(=O)c2ccccc2C1=O,growth,HCT-15 colon,51% (inactive)
same,growth,HT29 colon; 10 µM,58.8% (inactive)
same,growth,SNB-19 CNS; 10 µM,72.1% (inactive)
same,growth,U251 CNS; 10 µM unless noted,50.5% (inactive)
same,growth,UACC-62 melanoma; 10 µM,-41.4% (active)
same,growth,LOX IMVI melanoma; 10 µM unless noted,19.2% (inactive)
same,growth,SK-MEL-28 melanoma; 10 µM,105% (inactive)
OCC1OC(n2cnc3c(=S)nc[nH]c32)C(O)C1O (configuration not stated),growth,HCT-15 colon,104% (inactive) and 55.5% (inactive)
same,growth,HT29 colon; 10 µM,98.4% (inactive) and 45.9% (inactive)
same,growth,SNB-19 CNS; 10 µM,111% (inactive) and 97.4% (inactive)
same,growth,U251 CNS; 10 µM unless noted,93.5% (inactive) and 83.2% (inactive)
same,growth,UACC-62 melanoma; 10 µM,92.3% (inactive) and 26.7% (inactive)
same,growth,LOX IMVI melanoma; 10 µM unless noted,98.2% (inactive) and 16.1% (inactive)
same,growth,SK-MEL-28 melanoma; 10 µM,113% (inactive)
CCO/C=C1\SC(=S)N(c2cccc(O)c2)C1=O,growth,HT29 colon; 10 µM,98.5% (inactive)
same,growth,SNB-75 CNS,74.7% (inactive)
same,growth,SNB-19 CNS; 10 µM,96.3% (inactive)
same,growth,U251 CNS; 10 µM unless noted,102% (inactive)
same,growth,PC-3 prostate,98% (inactive)
same,growth,UACC-62 melanoma; 10 µM,103% (inactive)
same,growth,LOX IMVI melanoma; 10 µM unless noted,103% (inactive)
same,growth,SK-MEL-28 melanoma; 10 µM,102% (inactive)
CCCCCC(C)c1ccc(O)c(C)c1 (configuration not stated),growth,HCT-15 colon,103% (inactive)
same,growth,HT29 colon; 10 µM,103% (inactive)
same,growth,SNB-75 CNS,92.1% (inactive)
same,growth,U251 CNS; 10 µM unless noted,107% (inactive)
same,growth,LOX IMVI melanoma; 10 µM unless noted,98% (inactive)
same,growth,SK-MEL-28 melanoma; 10 µM,111% (inactive)
